Screening data: PubChem, Buhrlage Lab, Dana-Farber Cancer Institute and Novartis Institutes for BioMedical Research (Cambridge, Mass)
USP28 block – inhibitors of human USP28 deubiquitinase | Ubiquitin carboxyl-terminal hydrolase 28 (Homo sapiens), Q96RU2 | purified USP28, Ub-rhodamine cleavage fluorescence, 30 min | inhibition, % at 25 µM | 47,000 tested, 3% active | AID 1645857, 2021
USP17 inh – inhibitors of human USP17 deubiquitinase | Ubiquitin carboxyl-terminal hydrolase 17-like protein 5 (Homo sapiens), A8MUK1 | purified USP17, Ub-rhodamine cleavage fluorescence, 3 h | inhibition, % at 50 µM | 47,000 tested, 6.5% active
Target sequence (A8MUK1 whole entry, looked up): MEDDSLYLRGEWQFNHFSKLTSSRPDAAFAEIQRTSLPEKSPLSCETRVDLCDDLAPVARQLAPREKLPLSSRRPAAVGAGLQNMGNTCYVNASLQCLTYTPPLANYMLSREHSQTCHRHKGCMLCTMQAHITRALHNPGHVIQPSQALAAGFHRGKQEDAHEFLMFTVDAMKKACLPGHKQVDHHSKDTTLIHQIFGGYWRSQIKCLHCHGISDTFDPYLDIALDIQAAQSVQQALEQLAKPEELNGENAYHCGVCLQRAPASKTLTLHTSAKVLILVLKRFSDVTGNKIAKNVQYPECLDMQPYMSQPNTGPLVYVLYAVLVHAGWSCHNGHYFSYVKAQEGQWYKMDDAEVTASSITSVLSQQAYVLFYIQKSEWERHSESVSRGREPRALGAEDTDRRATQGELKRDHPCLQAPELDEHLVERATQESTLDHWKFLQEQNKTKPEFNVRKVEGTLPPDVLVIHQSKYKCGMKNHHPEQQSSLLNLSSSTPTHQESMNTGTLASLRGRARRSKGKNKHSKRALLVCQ
USP30 inh – inhibitors of human USP30 deubiquitinase. inhibition, % at 25 µM. 47,000 tested, 5.3% active. Ubiquitin carboxyl-terminal hydrolase 30 (Homo sapiens), Q70CQ3. AID 1645860, 2021. purified USP30, Ub-rhodamine cleavage fluorescence
OTUD3 block – inhibitors of human OTUD3 deubiquitinase | inhibition, % at 25 µM | 47,000 tested, 0.7% active | OTU domain-containing protein 3 (Homo sapiens), Q5T2D3 | purified OTUD3, Ub-rhodamine fluorescence, 2 h | AID 1645858, 2021
Hits are given with their value. This is a sample that favours compounds with a hit; in the whole collection about 12% have one here. No stated cut-off is given here; in the data, active means inhibition above about 30%; inactive means the rest.

Screening COc1ccc(NC(=O)c2cc(F)cc(F)c2)cc1NS(=O)(=O)c1ccc(Cl)c(Cl)c1 returned USP28 block inactive, USP17 inh inactive, USP30 inh inactive and OTUD3 block inactive.
For Cc1cccc(NC(=O)c2noc3c2CCCC3)n1 the results were USP17 inh inactive and OTUD3 block inactive.
For CCC(C)c1nnc(-c2cnc3onc(C4CCCC4)c3c2)o1 (centres undefined) the results were USP28 block inactive, USP17 inh inactive, USP30 inh inactive and OTUD3 block inactive.
`O=C(NCc1cccnc1)c1cn(-c2ccc(Cl)cc2)nn1` gave USP28 block inactive, USP17 inh inactive, USP30 inh inactive and OTUD3 block inactive.
For CC(=O)c1ccc(NC(=O)CCc2c(C)c3c(C)nn(-c4ccccc4)c3n(C)c2=O)cc1 the results were USP28 block inactive, USP17 inh 38, USP30 inh inactive and OTUD3 block inactive.
`c1ccc2c(-c3nc(C4CC4)no3)nnc(NCCCN3CCOCC3)c2c1` gave USP28 block inactive, USP17 inh inactive, USP30 inh 36 and OTUD3 block inactive.
`CCOC(=O)c1sc2nc(C)cc(C)c2c1NC(=O)c1ccc(S(=O)(=O)N(C)C)cc1` gave USP28 block inactive, USP17 inh inactive, USP30 inh inactive and OTUD3 block inactive.
O=C(Nc1ccc(-c2nc3ccccc3o2)cc1)c1ccc(S(=O)(=O)N2CCc3ccccc3C2)cc1 was read as USP28 block inactive, USP17 inh 34.6, USP30 inh 34.2 and OTUD3 block inactive.
O=C(CC1c2ncccc2C(=O)N1c1ccccc1)N1CCCCC1 (centres undefined) was read as USP28 block inactive, USP17 inh inactive, USP30 inh inactive and OTUD3 block inactive.
CCn1cnc2c(-c3ccccc3)cn(CC(=O)Nc3ccccc3C)c2c1=O was read as USP28 block inactive, USP17 inh inactive, USP30 inh inactive and OTUD3 block inactive.
`CCCn1c2ccccc2n2cc(-c3ccc(-c4ccccc4)cc3)nc12` gave USP28 block inactive, USP17 inh 34.1, USP30 inh inactive and OTUD3 block inactive.
N#Cc1ccc(C(=O)OCC(=O)N2CC(=O)Nc3ccccc32)cc1 was read as USP28 block inactive, USP17 inh inactive, USP30 inh inactive and OTUD3 block inactive.
For O=C(Nc1ccc2nccnc2c1)c1cccc(C(F)(F)F)c1 the results were USP28 block 32, USP17 inh inactive, USP30 inh 76 and OTUD3 block inactive.
For CC(=O)Nc1cccc(NC(=O)CSc2ccc(-c3ccc4c(c3)OCO4)nn2)c1 the results were USP28 block inactive, USP17 inh inactive, USP30 inh 33 and OTUD3 block inactive.
Cc1ccc(NC(=O)CSc2nc3ncccc3[nH]2)c(C)c1 was read as USP28 block inactive, USP17 inh inactive, USP30 inh inactive and OTUD3 block inactive.
`O=C(NC1CCCc2ccccc21)c1cc2ccccc2o1` (centres undefined) gave USP28 block inactive, USP17 inh inactive, USP30 inh inactive and OTUD3 block inactive.
Screening COc1cc(S(=O)(=O)N2CCC(c3nc4c(nnn4Cc4ccc(F)cc4)c(=O)[nH]3)CC2)ccc1-n1cnnn1 returned USP28 block inactive, USP17 inh 32, USP30 inh 47 and OTUD3 block inactive.
CCCCCCCc1cc(O)cc(OC(=O)c2c(CCCCCCC)cc(O)cc2O[C@H]2O[C@H](C(O)CO)[C@@H](O)[C@@H]2O)c1 (some centres undefined) was read as USP28 block 83, USP17 inh 40, USP30 inh inactive and OTUD3 block inactive.
Screening COc1ccc(NC(=O)Cn2c(=O)n(-c3ccc(CC(=O)NCc4ccco4)cc3)c(=O)c3ccccc32)cc1Cl returned USP28 block inactive, USP17 inh inactive, USP30 inh inactive and OTUD3 block inactive.
`O=C(C1CCC1)N1CCC(c2nc3c(nnn3Cc3c(F)cccc3Cl)c(=O)[nH]2)CC1` gave USP28 block inactive, USP17 inh inactive, USP30 inh inactive and OTUD3 block inactive.
`Cc1oc(-c2ccc(Cl)cc2)cc1C(=O)Nc1ccccc1` gave USP28 block inactive, USP17 inh inactive, USP30 inh 34.8 and OTUD3 block inactive.
Screening COC(=O)c1c(C(=O)OC)c(-c2ccccc2)n(C)c1-c1ccccc1 returned USP28 block inactive, USP17 inh inactive, USP30 inh inactive and OTUD3 block inactive.
`Cc1cccc(NC(=O)CSc2ccc(-n3cnc(-c4ccccc4)c3)nn2)c1` gave USP28 block inactive, USP17 inh inactive, USP30 inh 61 and OTUD3 block inactive.
Screening O=C(CCCC(=O)c1ccccc1)Nc1ccc(F)cc1Cl returned USP28 block inactive, USP17 inh 30, USP30 inh inactive and OTUD3 block inactive.
`c1ccc(-c2nnn3c2nc(NCC2CCCO2)c2ccccc23)cc1` (centres undefined) gave USP28 block inactive, USP17 inh inactive, USP30 inh inactive and OTUD3 block inactive.
`Oc1cc(OCc2cccc(C(F)(F)F)c2)ccc1-c1ccn[nH]1` gave USP28 block 81, USP17 inh 42, USP30 inh inactive and OTUD3 block inactive.
`COc1ccc(C2CC(=O)Nc3n[nH]c(-c4ccccc4)c32)cc1OC` (centres undefined) gave USP28 block inactive, USP17 inh inactive, USP30 inh 70 and OTUD3 block inactive.
For O=C1COC2(CCN(C(=O)N3CCCC3)CC2)CN1Cc1ccccc1 the results were USP28 block inactive, USP17 inh inactive, USP30 inh 33.6 and OTUD3 block inactive.
O=c1c2c(ccn1Cc1nc(C3CC3)no1)ccn2Cc1cccnc1 was read as USP28 block 31, USP17 inh inactive, USP30 inh inactive and OTUD3 block inactive.
For COc1ccccc1NC(=O)N1CCc2nc3ccccc3n2C(Cc2ccccc2)C1 (centres undefined) the results were USP28 block inactive, USP17 inh inactive, USP30 inh inactive and OTUD3 block inactive.
Screening O=C(Cc1ccc(F)cc1)N1CCc2c(nc(N3CCCC3)[nH]c2=O)C1 returned USP28 block inactive, USP17 inh inactive, USP30 inh inactive and OTUD3 block inactive.
CC(C)(C)n1ncc2c(=O)n(CC(=O)Nc3cccc([N+](=O)[O-])c3)cnc21 was read as USP28 block inactive, USP17 inh inactive, USP30 inh inactive and OTUD3 block inactive.
Screening COc1cc(C(=O)NC(Cc2ccccc2)c2nc3ccccc3[nH]2)cc(OC)c1OC (centres undefined) returned USP28 block inactive, USP17 inh inactive, USP30 inh 66 and OTUD3 block inactive.
For Cc1ccccc1CN1C[C@@H]2[C@@H](C(=O)NCC(C)C)CCS(=O)(=O)[C@@H]2C1 the results were USP28 block inactive, USP17 inh inactive, USP30 inh inactive and OTUD3 block inactive.
Screening Cc1c(C(=O)N(C)c2nc3c(s2)CCc2occc2-3)oc2ccccc12 returned USP28 block 40, USP17 inh 79, USP30 inh 66 and OTUD3 block 36.
`O=C(Nc1ccc2c(c1)OCO2)C1CC(=O)N(CCc2ccccc2)C1` (centres undefined) gave USP28 block inactive, USP17 inh 44, USP30 inh inactive and OTUD3 block inactive.
